Several values for one entry are separate records, joined by “and”; a condition that tells them apart may be missing. Equal entries are not always repeated. Screen size: about 5,500 compounds; about 2,000 (36%) were called active. Not shown: some 18% with an inconclusive outcome. No stated cut-off is given here; in the data, active means normalized growth mostly below about 0.91 (no sharp cut-off); inconclusive means no clear call, values can overlap the other calls; inactive means mostly above about 0.92. The list shows a part of the results.
Test: chemical genetic growth profiling, strain panel (AID 1159580);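 further: tested at 20 µM; growth read once vehicle control cultures reached saturation at 30 °C; 1 = growth at the plate median or of vehicle wells; lower values mean less growth of the strain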
Settings: S. cerevisiae deletion strains, growth OD

Measured: normalized growth

C[C@]12CCC3c4ccc(OS(=O)(=O)O)cc4CCC3C1CC[C@H]2O (some centres undefined)
inactive: locus YAL013W, strain DEP1, hits give low values 0.998 | locus YAL021C, strain ccr4, hits give low values 0.986 | locus YAL026C, strain drs2, hits give low values 0.973 | locus YAL030W, strain snc1, hits give low values 1 | locus YBL061C, strain skt5, hits give low values 0.969 | locus YBR009C, strain hhf1, hits give low values 1.04 | locus YBR021W, strain FUR4, hits give low values 0.983 | locus YBR023C, strain chs3, hits give low values 0.966 | locus YBR171W, strain sec66, hits give low values 0.983 | locus YBR229C, strain ROT2, hits give low values 0.988 | locus YBR231C, strain swc5, hits give low values 0.993 | locus YBR279W, strain paf1, hits give low values 0.978 | locus YCL011C, strain gbp2, hits give low values 0.961 | locus YCL016C, strain dcc1, hits give low values 0.948 | locus YCL029C, strain bik1, hits give low values 0.99 | locus YCL061C, strain MRC1, hits give low values 0.975 | locus YCL069W, strain vba3, hits give low values 0.985 | locus YCR088W, strain abp1, hits give low values 0.983 | locus YDL005C, strain med2, hits give low values 0.984 | locus YDL035C, strain GPR1, hits give low values 0.991 | locus YDL040C, strain nat1, hits give low values 0.985 | locus YDL074C, strain BRE1, hits give low values 1.02 | locus YDL101C, strain DUN1, hits give low values 0.996 | locus YDL134C, strain PPH21, hits give low values 0.978 | locus YDL185W, strain tfp1, hits give low values 0.99 | locus YDL192W, strain arf1, hits give low values 0.987 | locus YDR001C, strain nth1, hits give low values 0.974 | locus YDR069C, strain doa4, hits give low values 0.981 | locus YDR101C, strain arx1, hits give low values 0.988 | locus YDR137W, strain rgp1, hits give low values 0.955 | locus YDR150W, strain NUM1, hits give low values 0.997 | locus YDR159W, strain sac3, hits give low values 0.984 | locus YDR162C, strain NBP2, hits give low values 0.986 | locus YDR195W, strain ref2 0.97 | locus YDR297W, strain sur2, hits give low values 0.986 | locus YDR318W, strain mcm21, hits give low values 0.986 | locus YDR334W, strain swr1, hits give low values 0.968 | locus YDR335W, strain msn5, hits give low values 0.968 | locus YDR388W, hits give low values 0.986 | locus YDR392W, strain spt3, hits give low values 0.907 | locus YDR502C, strain sam2, hits give low values 0.986 | locus YEL003W, strain gim4, hits give low values 1 | locus YEL037C, strain rad23, hits give low values 0.989 | locus YEL061C, strain CIN8 (second series), hits give low values 0.981 | locus YEL061C, strain CIN8, hits give low values 0.996 | locus YER015W, strain faa2, hits give low values 0.986 | locus YER016W, strain bim1, hits give low values 0.942 | locus YER110C, hits give low values 0.978 | locus YER111C, strain swi4, hits give low values 0.965 | locus YER155C, strain BEM2 (second series), hits give low values 1 | locus YER155C, strain BEM2, hits give low values 0.994 | locus YER167W, strain BCK2, hits give low values 0.987 | locus YFR010W, strain ubp6, hits give low values 0.998 | locus YGL078C, strain dbp3, hits give low values 0.986 | locus YGL086W, strain mad1, hits give low values 0.988 | locus YGL167C, strain pmr1, hits give low values 0.973 | locus YGL173C, strain kem1, hits give low values 0.999 | locus YGL227W, strain vid30, hits give low values 0.981 | locus YGL240W, strain doc1, hits give low values 1.01 | locus YGL248W, strain PDE1, hits give low values 0.997 | locus YGL253W, strain hxk2, hits give low values 0.953 | locus YGR078C, strain PAC10, hits give low values 1.01 | locus YGR135W, strain pre9, hits give low values 0.96 | locus YGR229C, strain SMI1, hits give low values 1.01 | locus YGR252W, strain gcn5, hits give low values 0.997 | locus YHR013C, strain ard1, hits give low values 0.92 | locus YHR027C, strain rpn1, hits give low values 0.965 | locus YHR030C, strain SLT2, hits give low values 0.99 and 0.957 | locus YHR079C, strain IRE1 (second series), hits give low values 0.986 | locus YHR079C, strain IRE1, hits give low values 0.959 | locus YHR094C, strain hxt1, hits give low values 0.987 | locus YHR129C, strain ARP1, hits give low values 0.988 | locus YHR142W, strain chs7, hits give low values 0.951 | locus YHR200W, strain rpn10, hits give low values 0.987 | locus YIL066C, strain RNR3, hits give low values 0.984 | locus YIL073C, strain SPO22, hits give low values 0.954 | locus YIL125W, strain kgd1, hits give low values 0.988 | locus YIR030C, strain dcg1, hits give low values 0.992 | locus YJL092W, strain hpr5, hits give low values 0.978 | locus YJL095W, strain BCK1 (second series), hits give low values 0.969 | locus YJL095W, strain BCK1, hits give low values 1.02 and 0.969 | locus YJL115W, strain asf1, hits give low values 0.947 | locus YJL129C, strain trk1, hits give low values 0.911 | locus YJL134W, strain LCB3, hits give low values 0.993 | locus YJL154C, strain vps35, hits give low values 0.976 | locus YJL164C, strain tpk1, hits give low values 0.983 | locus YJL166W, strain qcr8, hits give low values 0.998 | locus YJL168C, strain set2, hits give low values 1 | locus YJL187C, strain SWE1 (second series), hits give low values 1.01

Reference: PubChem BioAssay AID1159580 (chemical genetic matrix, 2015)
